Experimental data: PubChem BioAssay (NCI)
Several values for one entry are separate records, joined by “and”; a condition that tells them apart may be missing. Equal entries are not always repeated. This is part of a sample that, as a whole, favours compounds with a hit. Of some 83,000 tested, about 20% had one in any assay.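 Cells were grown in 96-well plates and exposed to the test compound at a single concentration for 48 hours; results are reported as percent growth, with values below 10 considered active.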 Activity calls are given as the source filed them.

Key:
Experiment in all cases: NCI-60 one-dose screen, 48 h (100 = growth as untreated, 0 = no growth, -100 = all killed)
Conditions in all cases: 10 µM unless noted
[1] = test system: SR leukemia
[2] = test system: RPMI-8226 leukemia
[3] = test system: OVCAR-8 ovarian
[4] = test system: OVCAR-5 ovarian
[5] = test system: OVCAR-4 ovarian
[6] = test system: SK-OV-3 ovarian
[7] = test system: IGROV1 ovarian
[8] = test system: OVCAR-3 ovarian
[9] = test system: HS 578T breast
[10] = test system: NCI/ADR-RES ovarian
[11] = test system: T-47D breast
[12] = test system: BT-549 breast
[13] = test system: MDA-MB-435 melanoma
[14] = test system: SW-620 colon
[15] = test system: MCF7 breast
[16] = test system: HCC-2998 colon
[17] = test system: KM12 colon
[18] = test system: HCT-116 colon

Row | SMILES | growth [1] | growth [2] | growth [3] | growth [4] | growth [5] | growth [6] | growth [7] | growth [8] | growth [9] | growth [10] | growth [11] | growth [12] | growth [13] | growth [14] | growth [15] | growth [16] | growth [17] | growth [18]
1 | COC(=O)c1nc(=S)[nH]c(C(=O)OC)c1C(=O)c1ccc(OC)cc1 | 105% (inactive) | 111% (inactive) | 109% (inactive) | 103% (inactive) | 112% (inactive) | 149% (inactive) | 99.9% (inactive) | 119% (inactive) | 76.1% (inactive) | 99.8% (inactive) | 125% (inactive) | 109% (inactive) | 110% (inactive) | 105% (inactive) | 93.6% (inactive) | 118% (inactive) | 103% (inactive) | –
2 | COc1ccc(/C=N/NC(N)=S)cc1 | 107% (inactive) | 88.9% (inactive) | 100% (inactive) | 93.7% (inactive) | 89.8% (inactive) | 106% (inactive) | 76.9% (inactive) | 111% (inactive) | 101% (inactive) | 96.7% (inactive) | 85.6% (inactive) | 104% (inactive) | 100% (inactive) | 125% (inactive) | 103% (inactive) | 90.7% (inactive) | 119% (inactive) | –
3 | COc1ccc(/C=N/Nc2nc3ccccc3s2)cc1 | 87.9% (inactive) | 104% (inactive) | 105% (inactive) | 103% (inactive) | 87.5% (inactive) | 90% (inactive) | 68.5% (inactive) | 86.4% (inactive) | 105% (inactive) | 98.7% (inactive) | 86.6% (inactive) | 97.6% (inactive) | 83.3% (inactive) | 94.8% (inactive) | 61.1% (inactive) | 104% (inactive) | 87.6% (inactive) | 83.3% (inactive)
4 | O=COCCCc1ccccc1 | 117% (inactive) | 102% (inactive) | 99.2% (inactive) | 105% (inactive) | 120% (inactive) | 98.1% (inactive) | 104% (inactive) | 109% (inactive) | 96.6% (inactive) | 108% (inactive) | 92.7% (inactive) | 104% (inactive) | 110% (inactive) | 103% (inactive) | 105% (inactive) | 121% (inactive) | 109% (inactive) | –
5 | O=C(O)C1CSCN1 (centres undefined) | 97.4% (inactive) | 106% (inactive) and 105% (inactive) | 113% (inactive) and 98.8% (inactive) | 118% (inactive) and 88.8% (inactive) | 112% (inactive) and 102% (inactive) | 105% (inactive) and 94.9% (inactive) | 106% (inactive) | 120% (inactive) and 107% (inactive) | 136% (inactive) and 112% (inactive) | 108% (inactive) and 87.2% (inactive) | 107% (inactive) and 97.9% (inactive) | 99% (inactive) | 95.5% (inactive) and 104% (inactive) | 115% (inactive) and 113% (inactive) | 95.4% (inactive) | 133% (inactive) and -20.6% (active) | 117% (inactive) and 110% (inactive) | 108% (inactive) and 94.4% (inactive)
6 | O=C(O)Cc1cc(=O)[nH]n(-c2ccccc2)c1=O | 88.9% (inactive) | 117% (inactive) | 90% (inactive) | 100% (inactive) | 103% (inactive) | 98% (inactive) | 115% (inactive) | 110% (inactive) | 117% (inactive) | 115% (inactive) | 98.2% (inactive) | 103% (inactive) | 108% (inactive) | 108% (inactive) | 98.9% (inactive) | 106% (inactive) | 107% (inactive) | 101% (inactive)
7 | CC(=O)c1cc2ccccc2o1 | 98.3% (inactive) | 98.6% (inactive) | 115% (inactive) | 87.7% (inactive) | 114% (inactive) | 96.8% (inactive) | 110% (inactive) | 114% (inactive) | 108% (inactive) | 102% (inactive) | 100% (inactive) | 97.2% (inactive) | 109% (inactive) | 112% (inactive) | 95.6% (inactive) | 109% (inactive) | 109% (inactive) | 100% (inactive)
8 | CCc1ccccc1-n1[nH]c(C)c(C=N)c1=O | 94.8% (inactive) | 107% (inactive) | 118% (inactive) | 110% (inactive) | 114% (inactive) | 119% (inactive) | 112% (inactive) | 124% (inactive) | 99.2% (inactive) | 106% (inactive) | 126% (inactive) | 108% (inactive) | 104% (inactive) | 106% (inactive) | 94.1% (inactive) | 118% (inactive) | 102% (inactive) | 120% (inactive)
9 | O=C(O)c1c2c(nc3ccccc13)Cc1ccccc1-2 | 94.9% (inactive) and 98% (inactive) | 97% (inactive) and 84.1% (inactive) | 96.3% (inactive) and 96.2% (inactive) | 109% (inactive) and 88.1% (inactive) | 116% (inactive) and 97.6% (inactive) | 99.7% (inactive) and 102% (inactive) | 121% (inactive) and 85.6% (inactive) | 102% (inactive) and 95.6% (inactive) | 94.1% (inactive) and 84.2% (inactive) | 107% (inactive) and 95.7% (inactive) | 97.3% (inactive) and 98.5% (inactive) | 103% (inactive) and 88.1% (inactive) | 112% (inactive) and 96.6% (inactive) | 99.3% (inactive) and 90.1% (inactive) | 97.3% (inactive) and 92% (inactive) | 98.3% (inactive) and 99.9% (inactive) | 97.8% (inactive) and 98.9% (inactive) | 95.6% (inactive) and 104% (inactive)
10 | COC1C(OC(N)=O)C(O)C(Oc2ccc3c(O)c(NC(=O)c4ccc(O)c(CC=C(C)C)c4)c(=O)oc3c2C)OC1(C)C (centres undefined) | 84% (inactive) and 80% (inactive) | 99.5% (inactive) and 80.1% (inactive) | 103% (inactive) | 86.8% (inactive) and 91.4% (inactive) | 111% (inactive) and 98.9% (inactive) | 112% (inactive) and 121% (inactive) | 137% (inactive) and 129% (inactive) | 97.3% (inactive) and 90.6% (inactive) | 89.4% (inactive) and 102% (inactive) | 106% (inactive) and 97.1% (inactive) | 106% (inactive) and 94.8% (inactive) | 112% (inactive) and 97.8% (inactive) | 98.6% (inactive) and 98.8% (inactive) | 104% (inactive) and 92.7% (inactive) | 96.8% (inactive) and 93.4% (inactive) | 107% (inactive) and 96.6% (inactive) | 110% (inactive) and 101% (inactive) | 96.8% (inactive) and 101% (inactive)
11 | COc1ccc(CCl)c(C)c1OC | 105% (inactive) | 106% (inactive) | 99.3% (inactive) | 100% (inactive) | 109% (inactive) | 110% (inactive) | 104% (inactive) | 105% (inactive) | 105% (inactive) | 105% (inactive) | 102% (inactive) | 105% (inactive) | 108% (inactive) | 101% (inactive) | 103% (inactive) | 100% (inactive) | 101% (inactive) | 99.6% (inactive)
12 | CC(O)CCNC(c1ccccc1)C(O)c1ccccc1 (centres undefined) | 105% (inactive) | 89.7% (inactive) | 104% (inactive) | 109% (inactive) | 107% (inactive) | 107% (inactive) | 95.9% (inactive) | 132% (inactive) | 110% (inactive) | 110% (inactive) | 99.2% (inactive) | 110% (inactive) | 112% (inactive) | 110% (inactive) | 99.9% (inactive) | 111% (inactive) | 114% (inactive) | 100% (inactive)
13 | O=C1C=CC(=O)N1Cc1ccco1 | 74.7% (inactive) | 107% (inactive) | 85.6% (inactive) | 62.1% (inactive) | 106% (inactive) | 94.2% (inactive) | 69.7% (inactive) | 113% (inactive) | 117% (inactive) | 76.6% (inactive) | 91.7% (inactive) | 100% (inactive) | 95.8% (inactive) | 58.4% (inactive) | 62% (inactive) | 101% (inactive) | 103% (inactive) | 52.5% (inactive)
14 | O=C1C(=O)c2ccccc2C(O)=C1CC=C(Cl)Cl | 43.4% (inactive) and 55.5% (inactive) | 44.7% (inactive) and 41.7% (inactive) | 44.3% (inactive) | 35.3% (inactive) and 87.2% (inactive) | 83.9% (inactive) and 84.4% (inactive) | 73.9% (inactive) and 58.4% (inactive) | 42.7% (inactive) | 65.8% (inactive) and 67.1% (inactive) | 82.3% (inactive) and 87.2% (inactive) | 57.6% (inactive) and 55.7% (inactive) | 80.8% (inactive) and 69% (inactive) | 63% (inactive) and 71.6% (inactive) | 43.8% (inactive) and 52.5% (inactive) | 50.1% (inactive) and 52.6% (inactive) | 37.9% (inactive) and 44.7% (inactive) | 61.8% (inactive) and 64.4% (inactive) | 48.1% (inactive) and 45.8% (inactive) | 27.9% (inactive) and 40% (inactive)
